From PubChem BioAssay (NCI)
This is part of a sample that, as a whole, favours compounds with a hit. Of some 79,000 tested, about 15% had one in any assay. Active and inactive are the calls of the source. Cut-off read from the data, not from the text of the source: active = growth inhibition above about 70%; inactive = the rest.

What was measured:
[1] = NCI Yeast Anticancer Drug Screen. Data for the rad52 strain (AID 147);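 note: 0% = growth of vehicle-treated control cultures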; settings: S. cerevisiae rad52 mutant growth inhibition, stronger effect = higher value
Method in brief: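 Growth of repair-deficient yeast cells was compared between compound-treated and vehicle-treated cultures to give percent inhibition.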

[2] = NCI Yeast Anticancer Drug Screen. Data for the wt1 strain (AID 149);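 note: 0% = growth of vehicle-treated wt1 cultures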; settings: S. cerevisiae wt1 strain (SPY 50644) growth inhibition, stronger effect = higher value
Method in brief: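 Growth inhibition read against vehicle controls after compound exposure of the wt1 yeast strain.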

[3] = NCI Yeast Anticancer Drug Screen. Data for the rad50EPP+ strain (AID 151);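 note: 0% = growth of vehicle-treated control cultures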; settings: S. cerevisiae rad50 mutant strain, stronger effect = higher value
Method in brief: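 Measured: growth inhibition of rad50EPP+ yeast. Reference: vehicle-treated controls. Screen uses strains with defined genetic alterations in DNA damage repair or cell cycle control.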

[4] = NCI Yeast Anticancer Drug Screen. Data for the mgt1 strain (AID 153); settings: S. cerevisiae mgt1 mutant growth inhibition, stronger effect = higher value
Method in brief: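 Compounds were applied to mgt1 mutant yeast, and growth was then compared against vehicle-treated control cultures to give percent inhibition.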

[5] = NCI Yeast Anticancer Drug Screen. Data for the rad50 strain (AID 155);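 note: 0% = growth of vehicle-only cultures of the same strain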; settings: S. cerevisiae rad50 strain growth inhibition, stronger effect = higher value
Method in brief: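 Readout: growth inhibition relative to vehicle-treated cultures. Compound exposure was carried out in a genetically defined yeast strain deficient in DNA damage repair.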

[6] = NCI Yeast Anticancer Drug Screen. Data for the mec2-1 strain (AID 157); settings: S. cerevisiae mec2-1 strain, stronger effect = higher value
Method in brief: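 Compounds were applied to mec2-1 yeast cells. Their growth was then compared with that of vehicle-treated cultures to give growth inhibition.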

[7] = NCI Yeast Anticancer Drug Screen. Data for the sgs1 mgt1 strain (AID 161);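 note: 0% = growth of cultures given vehicle only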; settings: S. cerevisiae sgs1 mgt1 strain, stronger effect = higher value
Method in brief: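 Percent growth inhibition was derived by comparing compound-exposed mutant yeast with vehicle-exposed cultures. The strain carries alterations in DNA damage repair.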

[8] = NCI Yeast Anticancer Drug Screen. Data for the CLN2oe strain (AID 163);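 note: 0% = growth of vehicle-only control cultures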; settings: S. cerevisiae CLN2oe strain, stronger effect = higher value
Method in brief: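 Cells of an engineered yeast line with disturbed cell-cycle regulation are treated with compound. Inhibition of growth is then calculated relative to the vehicle-treated reference.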

[9] = NCI Yeast Anticancer Drug Screen. Data for the cln2 rad14 strain (AID 165);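 note: 0% = growth equal to vehicle treated cultures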; settings: S. cerevisiae cln2 rad14 strain, stronger effect = higher value
Method in brief: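 Strain: cln2 rad14 yeast, altered in cell cycle control and DNA damage repair. Read-out: growth inhibition vs vehicle.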

[10] = NCI Yeast Anticancer Drug Screen. Data for the bub3 strain (AID 167); settings: S. cerevisiae bub3 mutant strain, stronger effect = higher value
Method in brief: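 Readout: yeast growth inhibition, expressed relative to vehicle-only wells. The test organism is a mutant strain from a panel with lesions in DNA repair or checkpoint genes.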

[11] = NCI Yeast Anticancer Drug Screen. Data for the wt2 strain (AID 169);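 note: 0% = growth of vehicle-treated yeast cultures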; settings: S. cerevisiae wt2 strain growth inhibition, stronger effect = higher value
Method in brief: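 Growth of compound-treated yeast is measured and expressed as inhibition relative to vehicle-only controls.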

[12] = NCI Yeast Anticancer Drug Screen. Data for the mlh1 strain (AID 171);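 note: 0% = growth of vehicle-treated control cultures of the same strain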; settings: S. cerevisiae mlh1 strain growth inhibition, stronger effect = higher value
Method in brief: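 Test agents were incubated with yeast bearing a defined DNA damage repair or cell cycle control alteration; values are growth inhibition normalised to vehicle-treated cultures.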

[13] = NCI Yeast Anticancer Drug Screen. Data for the sgs1 strain (AID 173);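 note: 0% = growth of vehicle-only control cultures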; settings: S. cerevisiae sgs1 mutant, stronger effect = higher value
Method in brief: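 Strain with an altered DNA repair or cell cycle pathway exposed to compound. Growth then measured. Value = inhibition versus vehicle control.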

[14] = NCI Yeast Anticancer Drug Screen. Data for the mlh1 rad18 strain (AID 175); settings: S. cerevisiae mlh1 rad18 strain growth inhibition, stronger effect = higher value
Method in brief: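 A repair-deficient yeast strain is exposed to test compound, and growth is scored relative to vehicle-treated controls.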

[15] = NCI Yeast Anticancer Drug Screen. Data for the rad18 strain (AID 177); settings: S. cerevisiae rad18 mutant growth inhibition, stronger effect = higher value
Method in brief: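 DNA-repair-defective yeast; compound treatment; growth inhibition scored against vehicle.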

[16] = at 5.0 µM (retest, dose inferred, filed as 0.5)
[17] = at 50.0 µM (retest, dose inferred, filed as 5.0)

Measured: growth inhibition

COc1cc2ccccc2c2cc([N+](=O)[O-])oc12
inactive: [2]; at 1.2 µM 4% | [2]; at 3.7 µM 6% | [2]; at 11.0 µM 15% | [2]; at 33.0 µM 29% | [2]; at 100.0 µM 36% | [4]; at 1.2 µM 2% | [4]; at 3.7 µM 11% | [4]; at 11.0 µM 26% | [4]; at 33.0 µM 43% | [4]; at 100.0 µM 59% | [6]; at 1.2 µM 23% | [6]; at 3.7 µM 39% | [6]; [16] 45% | [6]; at 11.0 µM 55% | [6]; at 33.0 µM 65% | [6]; [17] 62% | [6]; at 50.0 µM 53% | [7]; at 50.0 µM 60.9% | [8]; at 1.2 µM -8% | [8]; at 3.7 µM -6% | [8]; at 11.0 µM 4% | [8]; at 33.0 µM 19% | [8]; at 100.0 µM 24% | [10]; at 1.2 µM -21% | [10]; at 3.7 µM -21% | [10]; [16] 2% | [10]; at 11.0 µM -1% | [10]; at 33.0 µM 5% | [10]; [17] 14% | [10]; at 50.0 µM 3.55% | [10]; at 100.0 µM 7% | [11]; at 1.2 µM 5% | [11]; at 3.7 µM 11% | [11]; at 11.0 µM 23% | [11]; at 33.0 µM 36% | [11]; at 100.0 µM 51% | [12]; at 1.2 µM 7% | [12]; at 3.7 µM 10% | [12]; at 11.0 µM 21% | [12]; at 33.0 µM 41% | [12]; at 100.0 µM 60%
active: [1]; at 1.2 µM 82% | [1]; at 3.7 µM 88% | [1]; at 11.0 µM 91% | [1]; at 33.0 µM 91% | [1]; at 100.0 µM 91% | [3]; at 1.2 µM 82% | [3]; at 3.7 µM 86% | [3]; at 11.0 µM 91% | [3]; at 33.0 µM 90% | [3]; at 100.0 µM 88% | [5]; at 1.2 µM 79% | [5]; at 3.7 µM 88% | [5]; [16] 75% | [5]; at 11.0 µM 92% | [5]; at 33.0 µM 91% | [5]; [17] 76% | [5]; at 50.0 µM 78.2% | [5]; at 100.0 µM 88% | [6]; at 100.0 µM 78% | [7]; [16] 73% | [7]; [17] 76% | [9]; [16] 91% | [9]; [17] 84% | [9]; at 50.0 µM 84.3% | [13]; at 1.2 µM 79% | [13]; at 3.7 µM 84% | [13]; at 11.0 µM 89% | [13]; at 33.0 µM 89% | [13]; at 100.0 µM 89% | [14]; [16] 89% | [14]; [17] 88% | [14]; at 50.0 µM 88.3%

C[C@]12CC[C@H](O)CC1=CC[C@@H]1[C@@H]2CC[C@]2(C)C(=O)CC[C@@H]12
active: [1]; at 100.0 µM 90% | [2]; at 100.0 µM 87% | [4]; at 100.0 µM 96% | [5]; at 33.0 µM 78% | [5]; [17] 98% | [5]; at 50.0 µM 88.5% | [5]; at 100.0 µM 91% | [6]; at 33.0 µM 79% | [6]; [17] 98% | [6]; at 50.0 µM 87.8% | [6]; at 100.0 µM 90% | [7]; [17] 80% | [7]; at 50.0 µM 88.1% | [8]; at 100.0 µM 94% | [9]; [17] 75% | [9]; at 50.0 µM 88.5% | [10]; at 33.0 µM 72% | [10]; [17] 78% | [10]; at 50.0 µM 86.2% | [10]; at 100.0 µM 92% | [11]; at 100.0 µM 92% | [12]; at 100.0 µM 97% | [13]; at 33.0 µM 77% | [13]; at 100.0 µM 97% | [14]; [17] 99% | [14]; at 50.0 µM 87.7% | [15]; at 33.0 µM 78% | [15]; at 100.0 µM 95%
inactive: [1]; at 1.2 µM -54% | [1]; at 3.7 µM -47% | [1]; at 11.0 µM -46% | [1]; at 33.0 µM 69% | [2]; at 1.2 µM -44% | [2]; at 3.7 µM -65% | [2]; at 11.0 µM -70% | [2]; at 33.0 µM 50% | [3]; at 1.2 µM -64% | [3]; at 3.7 µM 4% | [3]; at 11.0 µM 0% | [3]; at 33.0 µM 36% | [3]; at 100.0 µM 65% | [4]; at 1.2 µM -65% | [4]; at 3.7 µM -68% | [4]; at 11.0 µM -62% | [4]; at 33.0 µM 52% | [5]; at 1.2 µM -73% | [5]; at 3.7 µM -41% | [5]; [16] 58% | [5]; at 11.0 µM -57% | [6]; at 1.2 µM -94% | [6]; at 3.7 µM -71% | [6]; [16] 56% | [6]; at 11.0 µM -66% | [7]; [16] -7% | [8]; at 1.2 µM -16% | [8]; at 3.7 µM 2% | [8]; at 11.0 µM 8% | [8]; at 33.0 µM 54% | [9]; [16] 64% | [10]; at 1.2 µM -23% | [10]; at 3.7 µM -36% | [10]; [16] 20% | [10]; at 11.0 µM -17% | [11]; at 1.2 µM -52% | [11]; at 3.7 µM -42% | [11]; at 11.0 µM -37% | [11]; at 33.0 µM 59% | [12]; at 1.2 µM -51% | [12]; at 3.7 µM -81% | [12]; at 11.0 µM -49% | [12]; at 33.0 µM 37% | [13]; at 1.2 µM -75% | [13]; at 3.7 µM -56% | [13]; at 11.0 µM -65% | [14]; [16] 37% | [15]; at 1.2 µM -29% | [15]; at 3.7 µM -24% | [15]; at 11.0 µM -7%
